Test results reported in PubChem BioAssay (NCATS).
Records with an inconclusive call do not appear. Entries that show only a call come without a potency. Values without a mark were called inactive. Active and inactive are the calls of the source. The call rests on the fitted dose curve; in most records, active means well fitted cell-killing curve with a large enough effect; inconclusive means small, poorly fitted or top-dose-only effect; inactive means flat fitted curve, though single readings scatter.

Experiment: qHTS of pediatric cancer cell lines to identify multiple opportunities for drug repurposing: Primary screen for TC32 cells (AID 1347089); further: nearly all actives have a fitted effect of over 60% in size
Details: TC32 Ewing sarcoma viability, CellTiter-Glo luminescence, 48 h; series mostly up to 45.8 µM
Source text: Drug repurposing or repositioning has been offered as a strategy for drug development in oncology programs. This approach has special potential for childhood cancers and other rare or orphan diseases, where the expected return on new drug development has been a disincentive to pharmaceuticals.
In this project we exploit the poly-pharmacology of drugs to discover new indications via phenotypic screening of a panel of 19 well-characterized cell lines derived from solid tumors seen in children and adolescents. The goal is to identify approved drugs with previously unrecognized anticancer properties that has the potential to reveal new mechanisms and biological processes involved in carcinogenesis or drug resistance. We employed a titration-based paradigm (quantitative high-throughput screening or qHTS), where all compounds were tested at multiple concentrations for their effect on cell viability. Concentration-response curves (CRCs) were derived directly from the primary screen, and both potency and efficacy values were used to identify compounds with robust bioactivity profiles. We screened the NIH Chemical Genomics Center (NCGC) Pharmaceutical Collection (NPC) and Mechanism Interrogation Plate (MIPE) small molecule collections of approved and investigational compounds against these cell lines; and measured metabolically active cells after 48 hours of compound treatment as a proxy for cell viability.
Assay Submitter: Nathalia J. Martinez, National Center for Advancing Translational Sciences, National Institutes of Health, Rockville, MD, USA; email: natalia.martinez@nih.gov
[1] Shen, M et al. Quantitative high-throughput phenotypic screening of pediatric cancer cell lines identifies multiple opportunities for drug repurposing. Oncotarget 2017 Dec 19;9(4):4758-4772. PMID 29435139.
The cells were obtained from University of North Carolina (UNC), Pediatric Preclinical Testing Program (PPT), and Coriell Institute (CI).
qHTS cell viability assay:
Cells were assayed in growth media at a density of 500-1,000 cells/well. Five microliters of cells were dispensed into 1,536-well, white, solid-bottom, TC-treated plates (Greiner Bio One) using a multidrop dispenser and incubated at 37 degrees C, 5% CO2, under a humidified atmosphere for 5 hours. Twenty-three nanoliters of compounds and controls (neutral control DMSO or positive control bortezomib at final concentration of 2.3 uM) were subsequently transferred by Kalypsys pintool. For primary screens, the MIPE collection was tested at 11-point dilutions (final concentrations range from 0.78 nM to 46 µM) and the NPC collection at 8-point dilutions (final concentrations range from 0.59 nM to 46 µM). Compounds tested in follow-up screens were assayed at 11-point dilutions. Cells were incubated for 48 hours, followed by addition of 3 uL of CellTiter-Glo (Promega). After a 15min incubation at room temperature, samples were analyzed for luminescence intensity using a ViewLux High-throughput CCD imager equipped with clear filters.
Potency means the concentration at half of the fitted maximal effect.

| SMILES | Potency | activity change, negative = cytotoxic |
| --- | --- | --- |
| CCC(Cc1c(I)cc(I)c(N)c1I)C(=O)O (stereo not given) | inactive |  |
| CC(C)CCCC(C)N (stereo not given) | inactive |  |
| O=C(Oc1cccc2cccnc12)c1ccccc1 | 1670 nM (active) |  |
| CC(CNC1CCCCC1)OC(=O)c1ccccc1 (stereo not given) | inactive |  |
| NC(=O)n1c(O)c(C(=O)c2cccs2)c2cc(Cl)ccc21 | inactive |  |
| CCOc1ccc(NC(C)=O)cc1 | inactive |  |
| CCN[C@@H]1C[C@H](N)[C@@H](OC2OC(CN)=CCC2N)[C@H](O)[C@H]1O[C@H]1OC[C@](C)(O)[C@H](NC)[C@H]1O (stereo not given in full) |  | 2.31% [at 0.594 µM] |
| CCN(CC)CCOC(=O)C1(c2ccccc2)CCCC1 | inactive |  |
| COc1cc(N)c(Cl)cc1C(=O)NC1CCN(Cc2ccccc2)CC1 | inactive |  |
| NS(=O)(=O)Cc1noc2ccccc12 | inactive |  |
| CC(C)(C)NC[C@H](O)COc1cccc2c1CCCC2=O | inactive |  |
| CCCCCCCCCCCCSCCOCCO | inactive |  |
| CC(=O)Nc1ccc(OC(=O)c2ccccc2OC(C)=O)cc1 | inactive |  |
| C=C[C@@]1(C)CC(=O)[C@]2(O)[C@@]3(C)[C@@H](O)CCC(C)(C)[C@@H]3[C@H](O)[C@H](OC(C)=O)[C@@]2(C)O1 | inactive |  |
| CC(C(=O)O)c1cccc(Oc2ccccc2)c1 (stereo not given) | inactive |  |
| C[C@H]1[C@H]2CC[C@H]3[C@@H]4CC=C5C[C@@H](N(C)C)CC[C@]5(C)[C@H]4CC[C@]23CN1C | inactive |  |
| CC(C)NCC(O)c1ccc2ccccc2c1 (stereo not given) | inactive |  |
| CCC1NC(=O)c2cc(S(N)(=O)=O)c(Cl)cc2N1 (stereo not given) | inactive |  |
| Nc1nc(-c2ccccc2)c(Br)c(=O)[nH]1 | inactive |  |
| FC(F)(F)C(F)(F)C(F)(F)C(F)(F)C(F)(F)C(F)(F)C(F)(F)C(F)(F)Br | inactive |  |

| SMILES | Potency | activity change, negative = cytotoxic |
| --- | --- | --- |
| CC(C)Cc1ccc(CC(=O)O)cc1 | inactive |  |
| CN1CCC(OC(c2ccccc2)c2ccccc2)CC1 | inactive |  |
| CC(=O)Nc1ccc(CC(=O)O)cc1 | inactive |  |
| COc1cc(C(=O)NCc2ccc(OCCN(C)C)cc2)cc(OC)c1OC | inactive |  |
| CN(C)CCOC(c1ccc(Cl)cc1)c1ccccn1 (stereo not given) | inactive |  |
| O=[N+]([O-])c1cccc(S(=O)(=O)NCCNS(=O)(=O)c2cccc([N+](=O)[O-])c2)c1 | inactive |  |
| CN(C)CCN1C(=O)c2ccccc2N(C)c2ccccc21 | inactive |  |
| O=C1C(=O)c2ccccc2C(O)=C1C1CCC(c2ccc(Cl)cc2)CC1 (stereo not given) | inactive |  |
| CC1CCc2c(N3CCC(O)CC3)c(F)cc3c(=O)c(C(=O)O)cn1c23 (stereo not given) | inactive |  |
| COc1cc(C(=O)N2CCCCCCC2)cc(OC)c1OC | inactive |  |
| CCN1CCN(C(=O)N[C@@H](C(=O)N[C@@H]2C(=O)N3C(C(=O)O)=C(CSc4nnnn4C)CS[C@H]23)c2ccc(O)cc2)C(=O)C1=O | inactive |  |
| Cc1ncc(CO)c(C=O)c1O | inactive |  |
| CC1=C(C(=O)O)N2C(=O)[C@@H](NC(=O)[C@H](N)c3ccccc3)[C@H]2SC1 | inactive |  |
| CCCCCCCCOc1ccc(C(=O)c2ccccc2)c(O)c1 | inactive |  |
| COc1ccc(CCN(C)CCCN2CCc3cc(OC)c(OC)cc3CC2=O)cc1OC | inactive |  |
| CCOc1ccccc1C(N)=O | inactive |  |
| Nc1nc(N)c(-c2ccccc2)s1 | inactive |  |
| CN1CCN(C2=Nc3ccccc3Sc3ccc(Cl)cc32)CC1 | inactive |  |
| O=C(Nc1ccc([N+](=O)[O-])cc1)Nc1ccc([N+](=O)[O-])cc1 | inactive |  |
| Cc1cc(-c2ccccc2)nnc1NCCN1CCOCC1 | inactive |  |
